# Source: PubChem BioAssay AID1851 (National Center for Advancing Translational Sciences (NCATS), 2009)
# Values joined by “and” are separate entries in the source; they are usually repeats but may differ in a detail not shown here. Equal values may be shown once. Screen size: about 16,000 compounds; about 2,600 (16%) were called active. Roughly 20% stayed inconclusive and do not appear here. The call rests on the fitted dose curve; in most records, active means well fitted curve in the direction sought with a large enough effect; inconclusive means small, poorly fitted or top-dose-only effect, or effect the other way; inactive means no such curve, though single readings can be large or run the other way. Only a sample is shown.
# Target: Cytochrome P450 2D6 (Homo sapiens) (UniProt P10635)
# Sequence (P10635 whole entry, looked up): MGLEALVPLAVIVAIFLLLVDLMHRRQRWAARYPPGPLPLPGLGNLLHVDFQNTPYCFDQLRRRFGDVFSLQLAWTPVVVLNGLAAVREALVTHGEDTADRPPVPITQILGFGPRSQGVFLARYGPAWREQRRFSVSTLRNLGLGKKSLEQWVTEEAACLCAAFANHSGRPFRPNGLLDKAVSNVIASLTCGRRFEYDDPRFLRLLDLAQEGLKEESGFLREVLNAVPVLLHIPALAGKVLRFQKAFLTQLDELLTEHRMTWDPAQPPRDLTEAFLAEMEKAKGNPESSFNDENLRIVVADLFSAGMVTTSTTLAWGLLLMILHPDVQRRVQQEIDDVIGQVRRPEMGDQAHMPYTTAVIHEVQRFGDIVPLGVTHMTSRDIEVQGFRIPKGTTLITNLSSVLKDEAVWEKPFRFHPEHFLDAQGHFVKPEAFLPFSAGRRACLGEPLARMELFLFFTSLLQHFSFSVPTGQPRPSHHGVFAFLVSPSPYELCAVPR
# Experiment: Cytochrome panel assay with activity outcomes
# Conditions: recombinant CYP, pro-luciferin dealkylation, luminescence, p450-cyp2d6; series mostly up to 57.1 µM; activity, negative = inhibition: at the top concentration
# On the % scale 0 is the no-effect control and ±100 the full control effect.
Structure (SMILES),"activity, negative = inhibition",AC50
Cc1ccc(NC(=O)c2nnn(-c3cc(C)cc(C)c3)c2N)cc1,-35.7% (inactive),–
COc1cccc(-c2nccc(NCc3ccc(OC)cc3OC)n2)c1,–,12.6 µM (active)
C=CCNC(=S)NNc1ncnc2sc3c(c12)CC(C)(C)OC3,-2.64% (inactive),–
COc1ccccc1CN1C(=O)c2ccncc2C1=O,-1.12% (inactive),–
C=CCCCCCCCCC(=O)Nc1c[nH]c(=O)[nH]c1=O,-7.96% (inactive),–
CCNC(=S)N1CC(C)OC(C)C1 (stereo not given),-0.0504% (inactive),–
CCOC(=O)c1cncc(C(=O)O)c1,4.25% (inactive),–
CN(C)Cc1ccccc1-c1cc(-n2ccnc2)ncn1,–,2.51 µM (active)
Cc1ccccc1-c1ccc2ncnc(NC3CC3)c2c1,–,7.94 µM (active)
CCN(CC(=O)NCc1cccs1)S(=O)(=O)c1ccc(C(C)C)cc1,–,3.55 µM (active)
Oc1ccc(/C=N/NC(=S)NCc2ccco2)cc1,2.33% (inactive),–
Cc1ccc2cc3cc(C(=O)N4CCCCC4C)oc3nc2c1 (stereo not given),-7.91% (inactive),–
CC(/C=N/NC(=O)c1cccc([N+](=O)[O-])c1)=C\c1ccccc1,-0.219% (inactive),–
CCn1nnnc1SCC(=O)NC1CCCC1,-28.2% (inactive),–
C[C@](N)(C(=O)O)c1ccc(-c2nn[nH]n2)cc1,-0.522% (inactive),–
Cn1cccc1C(=O)N1CCC2(CCCN(Cc3ccccc3)C2)CC1,–,10 µM (active)
CCOC(=O)c1ccc(-c2ccc(/C=C(\C#N)C(=O)NCC3CCCO3)o2)cc1 (stereo not given),-17.3% (inactive),–
CCOC(=O)NC(NC(=O)OCC)C(=O)c1ccc(F)cc1,3.08% (inactive),–
Cc1cc(C=C(C#N)C#N)c(C)n1-c1ccccc1,-1.52% (inactive),–
Cn1c(C(=O)O)c(CC(=O)NCc2cccnc2)c2ccccc21,20.8% (inactive),–
COc1ccc(-c2nn3cnnc3s2)cc1OC,-5.22% (inactive),–
COc1ccc2c(OC)c3ccoc3nc2c1OC,-20.6% [at 25.6 µM] (inactive),–
CN1CCCC2(CCN(C(=O)c3cnccn3)CC2)C1,-1.38% (inactive),–

Structure (SMILES),"activity, negative = inhibition",AC50
O=S(=O)(c1ccccc1)N1CCCC1c1nc2ccccc2s1 (stereo not given),-27.6% (inactive),–
CCN(CC)C(=O)C1CCCN(c2ccc([N+](=O)[O-])cc2/C=N/NC(=O)c2ccc([N+](=O)[O-])cc2)C1 (stereo not given),-13.6% (inactive),–
Cc1nc(-c2cccnc2)sc1C(=O)Nc1ccc(Cl)cc1,–,15.8 µM (active)
C/C(=N\O)c1ccc2[nH]ccc2c1,-1.06% (inactive),–
CC(C)Oc1ccc2c(=O)c3cc(C(=O)O)ccc3oc2c1,0.758% (inactive),–
CN(C)c1ncc2nc(-c3ccc(F)cc3)c(=O)n(Cc3ccc(F)cc3)c2n1,–,inactive
CCOc1cc(CNCCO)cc(Br)c1OCc1ccccc1Cl,–,4.47 µM (active)
CCNc1ncc2nc(-c3cccs3)c(=O)n(C)c2n1,6.42% (inactive),–
COc1ccc(OCc2nnc(SCC(=O)O)n2N)cc1,0.675% (inactive),–
COc1ccc(Oc2c(Cl)cnn(-c3ccccc3)c2=O)cc1,-3.24% (inactive),–
CCN1C(=O)[C@H]2[C@H]3[C@H](O)[C@H](O)C/C(=N/OC[C@@H](O)COCc4ccco4)[C@@H]3CC[C@@H]2C1=O,19.4% [at 11.4 µM] (inactive) and 13.7% [at 11.4 µM] (inactive),–
CCOc1cc(C#N)c(NC(=O)c2cccnc2)cc1OCC,-7.18% (inactive),–
COCCn1c(=O)c(-c2ccccc2)nc2cnc(OC)nc21,-10.7% (inactive),–
FC(F)(F)c1cc(C(F)(F)F)c2ccc(N/N=C/c3cccc(Cl)c3)nc2n1,13.3% (inactive),–
COc1ccc(NC(=O)CN2c3cccc4cccc(c34)S2(=O)=O)cc1,-10.1% (inactive),–
COc1ccc(CNc2ccnc(-c3ccccc3CN(C)C)n2)c(OC)c1,–,1 µM (active)
Cc1cccc2c(SCC(=O)NCC3CCCO3)nc(-c3ccc(F)cc3)nc12 (stereo not given),-24.8% (inactive),–
O=[N+]([O-])c1ccc(Nc2nc(N/N=C\c3ccc4c(c3)OCO4)nc(N3CCCCC3)n2)cc1,8.9% (inactive),–
O=c1c(-c2cc(F)cc(F)c2)nc2cnc(N3CCOCC3)nc2n1C[C@H]1CCCO1,5.97% (inactive),–
CO[C@@H](C(C)C)[C@@H](C)[C@@H]1OC(=O)C[C@@H]1O,-14.8% [at 11.4 µM] (inactive),–
FC(F)(F)c1cccc(-c2nc3nc(Cl)c(Cl)nc3[nH]2)c1,-1.57% [at 11.4 µM] (inactive),–
CCOC(=O)N1CCN(C(=O)c2ccc3nc(SCc4ccc(F)cc4)n(C)c3c2)CC1,-13.8% (inactive),–
